# Legend:
# Assay in all cases: DAPPL (digital affinity profiling via proximity ligation, sequencing); 10 mM Tris-HCl pH 7.5, 50 mM NaCl, 1 mM DTT, 4% glycerol, room temperature, 30 min; GST-TFs on glutathione beads, 16-mer random dsDNA library, 0.1% formaldehyde crosslink after washing; high values mean tight binding
# [1] = target: T1, FLI1 (Homo sapiens, UniProt Q01543 1-452); conditions: protein: recombinant; tags: N-terminal GST; dsDNA, one strand shown
# T1 sequence: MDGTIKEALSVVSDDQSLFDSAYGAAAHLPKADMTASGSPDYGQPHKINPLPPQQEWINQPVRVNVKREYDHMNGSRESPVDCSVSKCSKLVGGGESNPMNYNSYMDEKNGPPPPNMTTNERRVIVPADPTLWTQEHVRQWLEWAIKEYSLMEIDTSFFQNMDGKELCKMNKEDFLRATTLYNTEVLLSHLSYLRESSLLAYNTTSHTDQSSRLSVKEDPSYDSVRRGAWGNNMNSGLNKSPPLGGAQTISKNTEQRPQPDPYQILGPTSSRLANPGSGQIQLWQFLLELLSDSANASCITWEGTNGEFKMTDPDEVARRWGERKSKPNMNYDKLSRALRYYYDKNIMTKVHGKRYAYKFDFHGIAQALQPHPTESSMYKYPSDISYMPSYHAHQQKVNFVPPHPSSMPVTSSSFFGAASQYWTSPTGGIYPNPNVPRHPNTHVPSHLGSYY
# Procedure, shortened: (§1)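 Beads coated with glutathione captured GST-fused human transcription factors that had been expressed in yeast, and the factors were then given DNA barcodes and pooled with a tag-only sample. The pools were incubated with 200 nmole of a random double-stranded 16-mer DNA library in Tris/NaCl/DTT/glycerol buffer for 30 min at room temperature, washed, crosslinked with 0.1% formaldehyde and proximity-ligated with BsaI/T4 ligase at 37 °C for 1 h. PCR amplification and Illumina NextSeq500 sequencing came last. Binding signal is each hexamer's read frequency for a factor divided by its frequency for the tag-only sample.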
# [2] = target: T2, ELK1 (Homo sapiens, UniProt P19419 1-428); conditions: protein: recombinant; tags: N-terminal GST; dsDNA, one strand shown
# T2 sequence: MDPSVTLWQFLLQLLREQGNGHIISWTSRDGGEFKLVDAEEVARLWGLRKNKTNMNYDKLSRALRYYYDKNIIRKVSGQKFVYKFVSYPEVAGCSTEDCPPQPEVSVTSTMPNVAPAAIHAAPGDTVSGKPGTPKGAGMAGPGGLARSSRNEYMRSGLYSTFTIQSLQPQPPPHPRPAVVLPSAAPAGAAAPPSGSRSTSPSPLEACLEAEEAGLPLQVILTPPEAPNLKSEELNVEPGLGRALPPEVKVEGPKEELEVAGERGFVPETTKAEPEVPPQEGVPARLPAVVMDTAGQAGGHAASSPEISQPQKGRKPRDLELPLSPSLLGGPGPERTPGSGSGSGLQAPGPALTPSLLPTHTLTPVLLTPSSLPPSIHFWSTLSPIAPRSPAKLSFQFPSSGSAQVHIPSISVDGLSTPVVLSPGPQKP
# Procedure, shortened: as §1
# [3] = target: T3, GABPA (Homo sapiens, UniProt Q06546 1-454); conditions: protein: recombinant; tags: N-terminal GST; dsDNA, one strand shown
# T3 sequence: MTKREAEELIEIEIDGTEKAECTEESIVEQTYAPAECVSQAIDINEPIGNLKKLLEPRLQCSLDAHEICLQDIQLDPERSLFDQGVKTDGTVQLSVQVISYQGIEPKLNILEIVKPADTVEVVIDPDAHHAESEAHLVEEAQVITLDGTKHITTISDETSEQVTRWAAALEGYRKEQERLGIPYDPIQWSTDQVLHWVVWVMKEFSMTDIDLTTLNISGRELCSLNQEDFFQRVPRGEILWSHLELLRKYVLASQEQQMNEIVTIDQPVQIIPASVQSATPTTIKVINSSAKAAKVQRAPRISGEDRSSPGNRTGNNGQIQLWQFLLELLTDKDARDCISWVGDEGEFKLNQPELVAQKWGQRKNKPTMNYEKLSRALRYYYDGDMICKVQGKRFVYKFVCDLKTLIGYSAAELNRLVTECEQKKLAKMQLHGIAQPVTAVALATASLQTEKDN
# Procedure, shortened: as §1
# [4] = target: T4, ERG (Homo sapiens, UniProt P11308 1-479); conditions: protein: recombinant; tags: N-terminal GST; dsDNA, one strand shown
# T4 sequence: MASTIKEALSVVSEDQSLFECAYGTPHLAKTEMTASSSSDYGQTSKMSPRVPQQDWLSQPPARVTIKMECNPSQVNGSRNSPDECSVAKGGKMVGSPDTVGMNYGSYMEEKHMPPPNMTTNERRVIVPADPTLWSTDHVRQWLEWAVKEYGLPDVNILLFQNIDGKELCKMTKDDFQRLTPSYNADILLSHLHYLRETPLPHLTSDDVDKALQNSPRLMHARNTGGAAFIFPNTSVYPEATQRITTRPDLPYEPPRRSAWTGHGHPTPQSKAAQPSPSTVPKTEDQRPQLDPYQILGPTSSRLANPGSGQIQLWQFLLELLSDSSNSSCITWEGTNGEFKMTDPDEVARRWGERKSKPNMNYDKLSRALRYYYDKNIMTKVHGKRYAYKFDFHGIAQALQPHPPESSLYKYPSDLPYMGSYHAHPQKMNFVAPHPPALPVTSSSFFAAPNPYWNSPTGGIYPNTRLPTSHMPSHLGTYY
# Procedure, shortened: as §1
# [5] = target: ELF1 (Homo sapiens, UniProt P32519 1-619); conditions: protein: recombinant; tags: N-terminal GST; dsDNA, one strand shown
# Procedure, shortened: as §1
# [6] = target: T5, EHF (Homo sapiens, UniProt Q9NZC4 1-300); conditions: protein: recombinant; tags: N-terminal GST; dsDNA, one strand shown
# T5 sequence: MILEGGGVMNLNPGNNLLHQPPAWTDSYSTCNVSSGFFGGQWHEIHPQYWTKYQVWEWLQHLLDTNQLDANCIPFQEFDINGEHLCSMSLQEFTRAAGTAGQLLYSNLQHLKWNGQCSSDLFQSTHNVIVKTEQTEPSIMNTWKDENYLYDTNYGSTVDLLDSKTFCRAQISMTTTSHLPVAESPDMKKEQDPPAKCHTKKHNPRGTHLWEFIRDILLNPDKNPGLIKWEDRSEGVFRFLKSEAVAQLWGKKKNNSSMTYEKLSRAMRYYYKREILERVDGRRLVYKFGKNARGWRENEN
# Procedure, shortened: as §1
# [7] = target: SPI1 (Homo sapiens, UniProt P17947 1-270); conditions: protein: recombinant; tags: N-terminal GST; dsDNA, one strand shown
# Procedure, shortened: as §1
# [8] = target: SPIB (Homo sapiens, UniProt Q01892 1-262); conditions: protein: recombinant; tags: N-terminal GST; dsDNA, one strand shown
# Procedure, shortened: as §1
# [9] = target: T6, ELK3 (Homo sapiens, UniProt P41970 1-407); conditions: protein: recombinant; tags: N-terminal GST; dsDNA, one strand shown
# T6 sequence: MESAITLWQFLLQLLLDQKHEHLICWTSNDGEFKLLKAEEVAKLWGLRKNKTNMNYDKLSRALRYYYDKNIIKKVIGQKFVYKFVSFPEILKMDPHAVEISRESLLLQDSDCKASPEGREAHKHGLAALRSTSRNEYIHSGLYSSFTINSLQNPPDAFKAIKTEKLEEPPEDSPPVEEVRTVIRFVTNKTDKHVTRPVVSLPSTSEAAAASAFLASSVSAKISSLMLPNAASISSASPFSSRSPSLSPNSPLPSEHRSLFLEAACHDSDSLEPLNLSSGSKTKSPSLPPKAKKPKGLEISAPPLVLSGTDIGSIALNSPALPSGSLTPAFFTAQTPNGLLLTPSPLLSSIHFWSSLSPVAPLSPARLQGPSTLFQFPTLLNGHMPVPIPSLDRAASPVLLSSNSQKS
# Procedure, shortened: as §1
# [10] = target: T7, FEV (Homo sapiens, UniProt Q99581 1-238); conditions: protein: recombinant; tags: N-terminal GST; dsDNA, one strand shown
# T7 sequence: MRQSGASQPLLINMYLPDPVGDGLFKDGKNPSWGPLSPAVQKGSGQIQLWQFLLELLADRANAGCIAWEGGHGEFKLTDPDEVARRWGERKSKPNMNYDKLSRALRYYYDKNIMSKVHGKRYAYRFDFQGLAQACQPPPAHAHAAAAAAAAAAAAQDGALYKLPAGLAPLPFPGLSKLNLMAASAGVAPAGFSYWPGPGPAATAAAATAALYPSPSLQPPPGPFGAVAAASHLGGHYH
# Procedure, shortened: as §1
# [11] = target: ETV5 (Homo sapiens, UniProt P41161 1-510); conditions: protein: recombinant; tags: N-terminal GST; dsDNA, one strand shown
# Procedure, shortened: as §1
# [12] = target: HSF1 (Homo sapiens, UniProt Q00613 1-529); conditions: protein: recombinant; tags: N-terminal GST; chain copies: 3; dsDNA, one strand shown
# Procedure, shortened: as §1
# [13] = target: T8, SPIC (Homo sapiens, UniProt Q8N5J4 1-248); conditions: protein: recombinant; tags: N-terminal GST; dsDNA, one strand shown
# T8 sequence: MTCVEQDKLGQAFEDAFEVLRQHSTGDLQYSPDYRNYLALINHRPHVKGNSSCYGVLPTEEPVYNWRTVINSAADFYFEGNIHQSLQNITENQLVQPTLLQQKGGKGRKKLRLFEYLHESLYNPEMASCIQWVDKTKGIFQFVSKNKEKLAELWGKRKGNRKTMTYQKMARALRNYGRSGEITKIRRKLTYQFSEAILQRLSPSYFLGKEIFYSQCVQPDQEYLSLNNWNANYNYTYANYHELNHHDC
# Procedure, shortened: as §1
# [14] = target: ELF4 (Homo sapiens, UniProt Q99607 1-663); conditions: protein: recombinant; tags: N-terminal GST; dsDNA, one strand shown
# Procedure, shortened: as §1
# [15] = target: T9, ELK4 (Homo sapiens, UniProt P28324-2 1-405); conditions: protein: recombinant; tags: N-terminal GST; dsDNA, one strand shown
# T9 sequence: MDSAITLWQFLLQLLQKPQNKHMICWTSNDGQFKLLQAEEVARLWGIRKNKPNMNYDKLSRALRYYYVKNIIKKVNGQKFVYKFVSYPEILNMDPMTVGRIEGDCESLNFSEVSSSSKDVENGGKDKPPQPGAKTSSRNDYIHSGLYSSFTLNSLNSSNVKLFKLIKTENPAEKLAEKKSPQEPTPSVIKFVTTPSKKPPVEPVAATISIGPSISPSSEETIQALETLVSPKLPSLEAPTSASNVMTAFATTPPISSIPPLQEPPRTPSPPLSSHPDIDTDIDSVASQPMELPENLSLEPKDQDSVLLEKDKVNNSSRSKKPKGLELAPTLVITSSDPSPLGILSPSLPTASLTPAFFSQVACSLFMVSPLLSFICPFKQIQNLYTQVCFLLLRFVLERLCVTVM
# Procedure, shortened: as §1
# [16] = target: T10, ETV2 (Homo sapiens, UniProt O00321 1-342); conditions: protein: recombinant; tags: N-terminal GST; dsDNA, one strand shown
# T10 sequence: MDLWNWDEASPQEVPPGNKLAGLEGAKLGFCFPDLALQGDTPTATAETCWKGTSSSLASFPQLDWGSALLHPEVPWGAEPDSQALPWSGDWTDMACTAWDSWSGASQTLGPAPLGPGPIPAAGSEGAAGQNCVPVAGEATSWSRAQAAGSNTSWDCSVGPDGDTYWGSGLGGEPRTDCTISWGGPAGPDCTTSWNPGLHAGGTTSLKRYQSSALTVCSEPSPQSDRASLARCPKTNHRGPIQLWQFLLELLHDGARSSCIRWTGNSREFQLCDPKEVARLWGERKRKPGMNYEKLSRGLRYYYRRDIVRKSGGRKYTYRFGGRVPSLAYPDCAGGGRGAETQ
# Procedure, shortened: as §1
# [17] = target: T11, ELF3 (Homo sapiens, UniProt P78545 1-371); conditions: protein: recombinant; tags: N-terminal GST; dsDNA, one strand shown
# T11 sequence: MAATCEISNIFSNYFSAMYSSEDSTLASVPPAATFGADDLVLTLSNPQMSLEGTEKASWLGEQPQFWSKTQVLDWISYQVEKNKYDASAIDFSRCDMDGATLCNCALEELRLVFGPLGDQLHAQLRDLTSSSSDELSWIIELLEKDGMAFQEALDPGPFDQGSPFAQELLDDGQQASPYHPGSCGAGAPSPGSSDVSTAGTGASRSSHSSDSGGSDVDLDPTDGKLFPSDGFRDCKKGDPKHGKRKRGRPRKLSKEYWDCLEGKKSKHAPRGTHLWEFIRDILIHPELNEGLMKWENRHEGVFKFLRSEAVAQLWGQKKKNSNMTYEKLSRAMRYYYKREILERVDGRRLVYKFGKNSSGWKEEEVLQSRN
# Procedure, shortened: as §1
# [18] = target: CRX (Homo sapiens, UniProt O43186 1-299); conditions: protein: recombinant; tags: N-terminal GST; dsDNA, one strand shown
# Procedure, shortened: as §1
# [19] = target: ETV1 (Homo sapiens, UniProt P50549 1-477); conditions: protein: recombinant; tags: N-terminal GST; dsDNA, one strand shown
# Procedure, shortened: as §1
# Chain of ELF1 (P32519 whole entry): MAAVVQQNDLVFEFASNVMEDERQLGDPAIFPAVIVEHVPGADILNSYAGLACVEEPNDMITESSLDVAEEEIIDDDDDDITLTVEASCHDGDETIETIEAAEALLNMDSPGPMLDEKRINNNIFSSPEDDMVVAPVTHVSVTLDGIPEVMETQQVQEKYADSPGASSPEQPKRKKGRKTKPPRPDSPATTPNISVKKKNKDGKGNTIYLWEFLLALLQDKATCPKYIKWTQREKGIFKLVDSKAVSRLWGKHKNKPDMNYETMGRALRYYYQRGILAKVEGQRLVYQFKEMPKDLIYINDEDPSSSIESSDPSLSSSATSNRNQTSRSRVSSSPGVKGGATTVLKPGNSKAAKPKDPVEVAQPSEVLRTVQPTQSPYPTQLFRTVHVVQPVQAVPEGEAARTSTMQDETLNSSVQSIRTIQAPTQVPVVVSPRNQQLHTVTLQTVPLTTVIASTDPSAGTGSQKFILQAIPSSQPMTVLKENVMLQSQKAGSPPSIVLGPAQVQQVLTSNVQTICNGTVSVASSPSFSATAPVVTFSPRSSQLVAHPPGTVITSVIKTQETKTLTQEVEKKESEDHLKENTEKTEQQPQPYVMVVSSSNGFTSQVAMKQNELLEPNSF
# Chain of CRX (O43186 whole entry): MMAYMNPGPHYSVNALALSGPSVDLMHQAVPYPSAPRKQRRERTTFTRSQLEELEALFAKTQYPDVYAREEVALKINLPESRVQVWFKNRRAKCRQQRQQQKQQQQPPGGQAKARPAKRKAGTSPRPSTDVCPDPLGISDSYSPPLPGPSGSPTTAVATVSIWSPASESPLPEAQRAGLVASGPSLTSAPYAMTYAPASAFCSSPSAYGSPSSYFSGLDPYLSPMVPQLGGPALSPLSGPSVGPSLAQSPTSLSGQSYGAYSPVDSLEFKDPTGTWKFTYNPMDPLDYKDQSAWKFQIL
# Chain of ETV5 (P41161 whole entry): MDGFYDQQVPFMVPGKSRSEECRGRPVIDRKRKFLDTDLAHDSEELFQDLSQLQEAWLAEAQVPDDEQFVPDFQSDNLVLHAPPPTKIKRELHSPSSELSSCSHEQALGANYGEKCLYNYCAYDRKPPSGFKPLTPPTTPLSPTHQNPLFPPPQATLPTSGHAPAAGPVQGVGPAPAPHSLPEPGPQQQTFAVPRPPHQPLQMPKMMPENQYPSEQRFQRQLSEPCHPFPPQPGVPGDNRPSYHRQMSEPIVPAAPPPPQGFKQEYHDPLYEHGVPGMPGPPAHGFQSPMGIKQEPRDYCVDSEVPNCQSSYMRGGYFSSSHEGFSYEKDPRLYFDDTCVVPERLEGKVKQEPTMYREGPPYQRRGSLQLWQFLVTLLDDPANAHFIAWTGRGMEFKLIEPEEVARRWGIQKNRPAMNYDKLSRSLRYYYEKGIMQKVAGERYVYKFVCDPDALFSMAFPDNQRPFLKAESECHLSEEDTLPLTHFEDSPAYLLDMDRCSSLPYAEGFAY
# Chain of HSF1 (Q00613 whole entry): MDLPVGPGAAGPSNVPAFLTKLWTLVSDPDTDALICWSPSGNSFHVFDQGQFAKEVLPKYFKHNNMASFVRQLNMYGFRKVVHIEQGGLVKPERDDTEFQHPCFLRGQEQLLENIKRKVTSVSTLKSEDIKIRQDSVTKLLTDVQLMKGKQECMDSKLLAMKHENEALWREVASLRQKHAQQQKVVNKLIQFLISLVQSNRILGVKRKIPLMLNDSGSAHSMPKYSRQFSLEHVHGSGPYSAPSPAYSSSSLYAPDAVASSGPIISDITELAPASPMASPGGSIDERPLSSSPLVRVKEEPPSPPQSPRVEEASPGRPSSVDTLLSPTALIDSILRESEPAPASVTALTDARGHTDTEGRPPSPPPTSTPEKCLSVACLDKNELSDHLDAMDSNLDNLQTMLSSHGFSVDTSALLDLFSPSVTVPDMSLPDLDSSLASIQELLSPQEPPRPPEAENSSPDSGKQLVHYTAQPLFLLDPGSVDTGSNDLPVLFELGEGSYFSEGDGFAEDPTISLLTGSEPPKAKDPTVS
# Chain of ETV1 (P50549 whole entry): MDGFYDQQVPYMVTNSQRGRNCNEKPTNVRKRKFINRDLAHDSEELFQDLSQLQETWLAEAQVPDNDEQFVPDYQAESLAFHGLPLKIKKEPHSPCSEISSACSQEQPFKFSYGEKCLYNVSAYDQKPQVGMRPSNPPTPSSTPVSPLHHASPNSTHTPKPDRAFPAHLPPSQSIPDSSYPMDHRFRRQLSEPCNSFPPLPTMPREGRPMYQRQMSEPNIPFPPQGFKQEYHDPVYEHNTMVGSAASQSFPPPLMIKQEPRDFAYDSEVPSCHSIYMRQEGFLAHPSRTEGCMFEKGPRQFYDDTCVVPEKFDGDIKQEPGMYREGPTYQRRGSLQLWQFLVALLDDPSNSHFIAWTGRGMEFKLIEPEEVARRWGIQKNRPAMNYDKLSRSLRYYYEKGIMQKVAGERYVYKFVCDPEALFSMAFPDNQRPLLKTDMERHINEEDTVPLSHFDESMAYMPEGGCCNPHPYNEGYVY
# Chain of SPIB (Q01892 whole entry): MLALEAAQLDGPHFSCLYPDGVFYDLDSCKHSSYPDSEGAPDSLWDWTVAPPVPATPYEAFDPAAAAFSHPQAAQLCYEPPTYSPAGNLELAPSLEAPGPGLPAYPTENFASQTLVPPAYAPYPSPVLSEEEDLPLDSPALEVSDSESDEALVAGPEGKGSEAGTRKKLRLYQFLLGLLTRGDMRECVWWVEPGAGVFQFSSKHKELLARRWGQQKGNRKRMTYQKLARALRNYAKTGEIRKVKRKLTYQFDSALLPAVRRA
# Chain of ELF4 (Q99607 whole entry): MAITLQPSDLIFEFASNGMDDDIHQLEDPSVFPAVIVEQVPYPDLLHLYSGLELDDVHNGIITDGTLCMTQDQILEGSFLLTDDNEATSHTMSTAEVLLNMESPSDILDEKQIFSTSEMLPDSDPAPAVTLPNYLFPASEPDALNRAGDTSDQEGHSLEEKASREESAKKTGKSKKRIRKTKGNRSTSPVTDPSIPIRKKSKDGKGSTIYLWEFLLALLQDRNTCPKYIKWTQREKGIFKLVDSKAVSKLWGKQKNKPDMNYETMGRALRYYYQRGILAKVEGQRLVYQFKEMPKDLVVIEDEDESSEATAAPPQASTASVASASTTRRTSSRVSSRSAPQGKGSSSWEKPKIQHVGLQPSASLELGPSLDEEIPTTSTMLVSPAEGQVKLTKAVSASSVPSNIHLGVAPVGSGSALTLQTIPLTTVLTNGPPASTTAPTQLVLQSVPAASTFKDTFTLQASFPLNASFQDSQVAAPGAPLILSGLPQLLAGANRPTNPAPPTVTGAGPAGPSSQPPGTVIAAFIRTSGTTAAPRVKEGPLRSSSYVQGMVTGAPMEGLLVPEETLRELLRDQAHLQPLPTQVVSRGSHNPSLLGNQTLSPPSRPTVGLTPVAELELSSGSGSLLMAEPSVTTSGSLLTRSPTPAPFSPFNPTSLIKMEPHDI
sequence,measurement,setting,value
TGCTAA,binding signal,[1],"1.24 fold enrichment (6-mer frequency, TF over GST control)"
same,binding signal,[2],"1.37 fold enrichment (6-mer frequency, TF over GST control)"
same,binding signal,[3],"1.18 fold enrichment (6-mer frequency, TF over GST control)"
same,binding signal,[4],"1.23 fold enrichment (6-mer frequency, TF over GST control)"
same,binding signal,[5],"1.22 fold enrichment (6-mer frequency, TF over GST control)"
same,binding signal,[6],"1.27 fold enrichment (6-mer frequency, TF over GST control)"
same,binding signal,[7],"1.34 fold enrichment (6-mer frequency, TF over GST control)"
same,binding signal,[8],"1.28 fold enrichment (6-mer frequency, TF over GST control)"
same,binding signal,[9],"1.29 fold enrichment (6-mer frequency, TF over GST control)"
same,binding signal,[10],"1.29 fold enrichment (6-mer frequency, TF over GST control)"
same,binding signal,[11],"1.29 fold enrichment (6-mer frequency, TF over GST control)"
same,binding signal,[12],"1.32 fold enrichment (6-mer frequency, TF over GST control)"
same,binding signal,[13],"1.26 fold enrichment (6-mer frequency, TF over GST control)"
same,binding signal,[14],"1.28 fold enrichment (6-mer frequency, TF over GST control)"
same,binding signal,[15],"1.42 fold enrichment (6-mer frequency, TF over GST control)"
same,binding signal,[16],"1.24 fold enrichment (6-mer frequency, TF over GST control)"
same,binding signal,[17],"1.15 fold enrichment (6-mer frequency, TF over GST control)"
same,binding signal,[18],"1.8 fold enrichment (6-mer frequency, TF over GST control)"
same,binding signal,[19],"1.39 fold enrichment (6-mer frequency, TF over GST control)"
